The values below come from PubChem BioAssay (NCI).

Among the test systems are HCT-15 colon; HT29 colon; SNB-19 CNS; U251 CNS; PC-3 prostate; SK-MEL-5 melanoma; UACC-62 melanoma; LOX IMVI melanoma; SK-MEL-28 melanoma; SK-MEL-2 melanoma; EKVX NSCLC; SN12C renal; UO-31 renal; TK-10 renal; ACHN renal; CAKI-1 renal; A498 renal; CCRF-CEM leukemia; MOLT-4 leukemia.
Assay in all cases: NCI-60 one-dose screen, 48 h (100 = growth as untreated, 0 = no growth, -100 = all killed)
What all share (conditions): 10 µM unless noted

Compounds without any hit were thinned out: in the full panel of roughly 83,000, 20% have a hit.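 Treatment: one concentration, 48 hours, 96-well format. Scoring: percent growth, with anything below 10 considered active.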 Values without a mark were called inactive. Active and inactive are the calls of the source.

`COc1ccc(/C=C2/C(=O)NC(SCC(=O)N3CCN(c4cc5c(cc4F)c(=O)c(C(=O)O)cn5C4CC4)CC3)=NC2N)cc1OC` (configuration not stated): the growth in the test on HCT-15 colon was 98.9%; in the test on HT29 colon it was 112%; in the test with SNB-19 CNS, 102%; with U251 CNS, 102%; with PC-3 prostate it was 99.2%; with SK-MEL-5 melanoma, 104%. Also, the growth in the test on UACC-62 melanoma was 102%; with LOX IMVI melanoma, 103%; in the test with SK-MEL-28 melanoma, 105%; with SK-MEL-2 melanoma, 111%; with EKVX NSCLC it was 87.6%; in the test on SN12C renal it was 104%. Moreover, the growth is 86.9% with UO-31 renal; 112% in the test on TK-10 renal; 104% in the test on ACHN renal; 94.5% with CAKI-1 renal; 107% in the test on A498 renal; 99.4% in the test on CCRF-CEM leukemia. Further, the growth in the test with MOLT-4 leukemia was 109%.
In the case of `CC12CCC3C4(C)COC(c5ccco5)OC4CCC3(C)C1CC(C1=CCOC1=O)O2` (configuration not stated), the growth is 97.7% in the test with HCT-15 colon; 105% in the test on HT29 colon; 97.3% with SNB-19 CNS; 110% in the test with U251 CNS; 90.5% in the test with PC-3 prostate; 101% in the test with SK-MEL-5 melanoma. For the same compound, the growth is 87.8% in the test on UACC-62 melanoma; 106% with LOX IMVI melanoma; 106% in the test with SK-MEL-28 melanoma; 131% with SK-MEL-2 melanoma; 91.6% with EKVX NSCLC; 96.4% with SN12C renal. In addition, the growth is 81.5% in the test with UO-31 renal; 105% in the test on TK-10 renal; 102% in the test on ACHN renal; 92.4% in the test on CAKI-1 renal; 103% in the test with A498 renal; 101% with CCRF-CEM leukemia. In the test on MOLT-4 leukemia, the growth is 97.5%.
As to `COc1cccc(CC(C)=C(c2ccc(OCCN3CCCCC3)cc2)c2ccc(OCCN3CCCCC3)cc2)c1`, the growth is -68.1% (active) in the test with HCT-15 colon; -77.9% (active) with HT29 colon; -9.73% (active) in the test with SNB-19 CNS; -83.7% (active) in the test on U251 CNS; 19.2% with PC-3 prostate; -96% (active) in the test on SK-MEL-5 melanoma. For the same compound, the growth is -72.7% (active) in the test with UACC-62 melanoma; -91.9% (active) in the test with LOX IMVI melanoma; -87.9% (active) with SK-MEL-28 melanoma; -65.4% (active) in the test with SK-MEL-2 melanoma; 18% with EKVX NSCLC; -42.3% (active) in the test with SN12C renal. In addition, the growth is -92.2% (active) in the test with UO-31 renal; 32.5% in the test with TK-10 renal; -88.4% (active) in the test on ACHN renal; -46.8% (active) with CAKI-1 renal; 8.39% (active) in the test with A498 renal; -31.8% (active) in the test with CCRF-CEM leukemia. Further, the growth with MOLT-4 leukemia is -34.3% (active).
Consider `C=C1CCC2C(C)(CO)C(O)CCC2(C)C1C/C=C1/C(=O)OCC1Oc1ccccc1C` (configuration not stated), for which the growth in the test with HCT-15 colon is 55.9%; with HT29 colon, 42.8%; in the test on SNB-19 CNS, 83.4%; with U251 CNS it was 88.4%; in the test with PC-3 prostate, 86.3%; in the test on SK-MEL-5 melanoma, 93.6%. The growth is 77.3% with UACC-62 melanoma; 2.56% (active) in the test with LOX IMVI melanoma; 98% with SK-MEL-28 melanoma; 87.5% with SK-MEL-2 melanoma; 101% in the test on EKVX NSCLC; 85.9% in the test on SN12C renal. The growth in the test on UO-31 renal is 93%; in the test with TK-10 renal it was 136%; with ACHN renal it was 91.6%; with CAKI-1 renal, 95.8%; in the test with A498 renal it was 108%; with CCRF-CEM leukemia it was 20.3%. Further, the growth in the test on MOLT-4 leukemia is 92.5%.
Regarding `O=c1[nH]c2ccc(Br)cc2c2c1C(c1ccc(Cl)cc1)c1c(ncn3nc(-c4ccco4)nc13)O2` (configuration not stated), the growth is 64.9% with HCT-15 colon; 73% with HT29 colon; 75.8% with SNB-19 CNS; 80.8% with U251 CNS; 72.1% with PC-3 prostate; 67.4% with SK-MEL-5 melanoma. In addition, the growth with UACC-62 melanoma is 59.8%; with LOX IMVI melanoma, 76.7%; in the test with SK-MEL-28 melanoma, 91.1%; in the test with SK-MEL-2 melanoma it was 89.1%; in the test with EKVX NSCLC, 48.8%; in the test on SN12C renal, 74.3%. The growth in the test on UO-31 renal is 35%; in the test on TK-10 renal, 110%; in the test with ACHN renal, 65.4%; in the test on CAKI-1 renal it was 46.3%; in the test with A498 renal, 59.6%; in the test on CCRF-CEM leukemia, 73.9%. Also, the growth with MOLT-4 leukemia was 88.1%.
`O=C(NCCNc1nccc(-n2ccc3cccnc32)n1)c1ccc(C(F)(F)F)cc1`: the growth with HCT-15 colon is 104%; with HT29 colon, 113%; in the test with SNB-19 CNS, 104%; in the test with U251 CNS, 99.8%; with PC-3 prostate, 102%; in the test on SK-MEL-5 melanoma, 101%. For the same compound, the growth with UACC-62 melanoma is 94.6%; with LOX IMVI melanoma, 99.4%; in the test on SK-MEL-28 melanoma, 105%; in the test with SK-MEL-2 melanoma it was 108%; with EKVX NSCLC, 94.2%; with SN12C renal, 98.7%. The growth in the test on UO-31 renal was 84%; in the test with TK-10 renal, 134%; in the test on ACHN renal it was 97.6%; in the test on CAKI-1 renal, 87.6%; in the test on A498 renal, 108%; in the test on CCRF-CEM leukemia it was 101%. Besides, the growth in the test with MOLT-4 leukemia is 104%.
As to `C=C1CCC2C(C)(CO)C(O)CCC2(C)C1CC(NCc1ccccc1)C1=CCOC1=O` (configuration not stated), the growth with HCT-15 colon is 105%; in the test on HT29 colon it was 99.6%; in the test with SNB-19 CNS, 101%; in the test on U251 CNS, 96.2%; in the test with PC-3 prostate, 101%; in the test with SK-MEL-5 melanoma, 113%. In addition, the growth in the test on UACC-62 melanoma is 94.5%; in the test on LOX IMVI melanoma, 97.5%; in the test with SK-MEL-28 melanoma, 101%; in the test with SK-MEL-2 melanoma it was 101%; with EKVX NSCLC it was 100%; with SN12C renal, 93.1%. Further, the growth was 87.9% with UO-31 renal; 103% in the test on TK-10 renal; 100% in the test on ACHN renal; 90.3% with CAKI-1 renal; 106% with A498 renal; 105% in the test with CCRF-CEM leukemia. For the same compound, the growth with MOLT-4 leukemia was 108%.
As for `Cc1nc2ncccc2nc1Nc1ccc(S(=O)(=O)Nc2ccccn2)cc1`, the growth in the test with HCT-15 colon is 123%; in the test on HT29 colon, 121%; in the test on SNB-19 CNS, 88.5%; in the test on U251 CNS it was 94.4%; with PC-3 prostate, 88.1%; in the test with SK-MEL-5 melanoma it was 99%. In addition, the growth is 89.4% in the test on UACC-62 melanoma; 85.1% with LOX IMVI melanoma; 101% with SK-MEL-28 melanoma; 104% in the test with SK-MEL-2 melanoma; 98% in the test on EKVX NSCLC; 93.7% in the test on SN12C renal. Also, the growth with UO-31 renal is 61.5%; in the test on TK-10 renal it was 106%; with ACHN renal it was 95.2%; in the test on CAKI-1 renal, 82.6%; in the test on A498 renal, 104%; with CCRF-CEM leukemia, 107%. Moreover, the growth in the test with MOLT-4 leukemia is 91.9%.
